# LASV entry inh – inhibitors of Lassa virus binding or cell entry; Lassa virus pseudotype entry inhibition, cell reporter; Potency, µM (doses to about 37.9 µM), actives largely listed as inhibitors; actives 1.2% (n = 300,000); calls by dose curve; tested in HEK293 cells; also: nearly all actives have a fitted effect of over 50% in size
# Vaccinia mCherry – inhibitors of vaccinia virus infection (mCherry reporter signal) | Vaccinia virus mCherry reporter infection, fluorescence | Potency, µM (doses to about 36.5 µM), hits mostly inhibitors | actives 0.63% (n = 310,000) | AID 720579; calls by dose curve; tested in A549 cells; also: nearly all actives have a fitted effect of over 35% in size
# VACV Venus inh – vaccinia inhibition (Venus reporter); Vaccinia virus Venus reporter expression, fluorescence; actives 0.46% (n = 330,000); AID 720580; Potency, µM (top dose mostly 36.5 µM), actives largely listed as inhibitors; calls by dose curve; tested in A549 cells; also: nearly all actives have a fitted effect of over 30% in size
# HCV inh – inhibitors of hepatitis C virus infection. Potency, µM (top dose mostly 41.8 µM), hits mostly inhibitors. actives 3.4% (n = 340,000). AID 651820. Huh7.5.1 HCVcc-Cre infection, luciferase reporter, 44 h; active = well fitted inhibition curve with a large enough effect; inconclusive = small, poorly fitted or top-dose-only effect, or another doubt; inactive = no such curve, though single readings can be large or run the other way
#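 A cell-based infection assay in which seeded cells (1,000 per well) receive test compound after 4 h, are inoculated with HCVcc-Cre at approximately 0.5 moi, and are incubated 44 h before luminescence detection.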
# HCMV antiviral – human cytomegalovirus inhibition. HFF cells, HCMV-luciferase reporter, 72 h; active compounds read low. activity change, negative = inhibition, % at 57.5 µM. actives 4.5% (n = 410,000); in the data active = activity change below about -60%; inconclusive = no clear call, values can overlap the other calls; inactive = above about -39%
#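 Two compound doses tested in HFFs infected with HCMV-luciferase, MOI 1 PFU/cell, 72 h at 37C. Lysate luminescence read with OneGlo; data normalized against buffer-only and 10uM Salinomycin inhibitor controls.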
# Marburg entry inh – blocks Marburg virus binding to or entry into cells. Marburg virus pseudotyped entry inhibition, cell reporter. Potency, µM (highest dose often 37.8 µM), actives largely listed as inhibitors. actives 1.8% (n = 300,000); calls by dose curve; tested in HEK293 cells
# Numbers stand for hits; – = inactive; ? = inconclusive; · = no result given; [ ] = remark or other dose. Rows were chosen to be rich in hits. Some 7.8% of all compounds tested hit in one or more screens of this group.
SMILES,LASV entry inh,Vaccinia mCherry,VACV Venus inh,HCV inh,HCMV antiviral,Marburg entry inh
C/C(CC(=O)Nc1ccc(Cl)c(C(F)(F)F)c1)=N\NC(=O)c1cccc(O)c1,?,–,–,–,–,?
O=C(Nc1ccc(Cl)c(-c2nc3cc(Cl)ccc3o2)c1)c1cc([N+](=O)[O-])ccc1N1CCOCC1,–,–,–,·,–,–
COc1ccc(Cn2c(C(=O)O)c(CNCc3ccc(OC)cc3OC)c3ccc(C)cc32)cc1,–,?,?,·,?,·
COc1ccc(CNC(=O)Cc2c(C)c3c(cc(C)c4c(C)c(C)oc43)oc2=O)cc1,–,–,–,·,–,–
CC(=O)OC1=CN(Cc2ccccc2)S(=O)(=O)c2ccccc21,–,?,?,·,–,–
CC(=O)NC(c1ccc(C(C)C)cc1)c1ccc2cccnc2c1O (stereo not drawn),?,?,?,8.9µM,-99,?
CCSc1ccc2c(c1)N(CCCN1CCN(C)CC1)c1ccccc1S2,·,–,?,?,–,·
CCN(CC)c1ccc(/C=C2/C(=O)ON=C2C)cc1,–,·,·,–,-65,–
CCOC(=O)Cn1c(S(=O)(=O)Cc2ccc(F)cc2)nc(-c2ccccc2)c1-c1ccccc1,2.6µM,?,–,?,-78,4.1µM
COc1cc(Cl)c(CC(=O)NO)cc1OC,·,–,–,·,·,·
Cc1ccc2oc(=O)c3cc(C(=O)N(Cc4ccccc4)C(C)C)sc3c2c1,?,–,–,·,-105.3,–
CCn1c(SCC(=O)Nc2sc3c(c2C#N)CCCC3)nnc1-c1ccncc1,–,–,?,?,–,–
CCOc1ccccc1-c1ccc(C(=O)NCc2ccccc2)o1,7.31µM,–,?,14.1µM,–,–
CCCOc1ccc(Br)cc1/C=N/O,–,·,?,10µM,–,?
CCC(=O)NCc1csc(-c2cccs2)n1,?,–,–,–,-70,?
CCCCOc1cccc(-c2nnc(NC(=O)CSc3ccc(C)cc3)s2)c1,0.32µM,–,–,–,-86,–
CCOC(=O)N1CCN(C(=O)c2ccccc2NC(=O)COc2ccccc2)CC1,–,–,–,?,-60.2,–
Cn1c(NC(=O)C[n+]2cc(-c3ccc(Cl)cc3)n3c2CCC3)cc(=O)n(C)c1=O,–,–,–,–,-77,–
CC(C)c1ccc(C(=O)Nc2cccc3cccnc23)cc1,–,–,–,·,–,–
CCN(c1cccc(C)c1)c1ncnc2c1cnn2-c1cccc(Cl)c1,–,–,–,·,–,·
Cn1c(=O)c2c(SCc3ccccn3)nc(CC(C)(C)C)nc2n(C)c1=O,·,–,–,?,–,·
Cc1cc2ncn(/N=C/c3ccc([N+](=O)[O-])s3)c2cc1C,–,?,?,11µM,–,?
CCOc1cc(CNCCCN2CCOCC2)cc(Br)c1OCC(=O)Nc1cccc(C(F)(F)F)c1,·,·,·,?,–,–
CCN(CC)CCN1C(=O)C(O)=C(C(=O)c2ccco2)[C@@H]1c1ccccn1,·,·,·,·,·,–
Cc1cccc(NC(=O)c2oc3ccccc3c2NC(=O)c2cc(=O)c3ccccc3o2)c1,–,–,–,·,–,–
SMILES,LASV entry inh,Vaccinia mCherry,VACV Venus inh,HCV inh,HCMV antiviral,Marburg entry inh
CC1CCN(CCn2c(=S)[nH]c3ncccc3c2=O)CC1,·,·,·,·,·,–
CCOc1ccc(NC(=O)c2sc3nc4c(cc3c2N)CN(Cc2ccccc2)CC4)cc1,–,–,–,·,–,–
CCN(C(=O)c1cnc(N2CCN(c3ncccn3)CC2)c2ccccc12)c1cccc(Cl)c1,?,?,?,?,-85.3,?
Cn1c(=O)[nH]c(=O)c2c1nc(N1CCCCC1)n2CCSc1nc2ccccc2o1,·,–,–,–,–,–
O=C(Cn1c(=O)n(Cc2ccco2)c(=O)c2oc3ccccc3c21)Nc1ccc(F)c(Cl)c1,–,–,–,·,–,·
C[C@H]1C=CCC(=O)N[C@@H](c2ccccc2)[C@@H](C)C=CCC(=O)N[C@@H]1c1ccccc1,–,·,·,·,·,?
COc1cccc(Nc2nccc3[nH]c(-c4ccc(F)c(F)c4)nc23)c1,·,·,·,·,–,·
Cc1ccc(S(=O)(=O)N2CCN(C(=O)C3CC3C)CC2)c(C)c1 (stereo not drawn),–,–,–,–,–,–
CCOc1ccc(-n2c(SCc3cc(=O)oc4cc(C)c(C(C)C)cc34)nnc2-c2cccnc2)cc1,–,–,–,?,-80.1,–
COc1ccc(/C=C2\SC(=S)N(CCC(=O)Nc3ccc(C(=O)O)cc3)C2=O)cc1,·,·,·,–,–,·
O=C(NNc1c2ccccc2nc2ccccc12)c1ccc(O)cc1O,–,·,?,?,–,–
Cc1cc(C)nc(SCc2nnc(SCC(=O)N3CCCc4ccccc43)n2C)n1,–,–,–,11.2µM,?,–
COc1cc(N2C(=O)C=CC2=O)ccc1N1C(=O)C=CC1=O,?,–,?,?,-75.9,?
COc1cc(OC)c(/C=C/c2cc(/C=C/c3c(OC)cc(OC)cc3OC)[n+](C)c3ccccc23)c(OC)c1,·,?,–,·,·,·
O=C(Nc1ccc(Cl)cc1)Nc1ccc(Cl)c(Cl)c1,·,13µM,11µM,?,-98,·
Cc1ccccc1C(=O)N1CCN(c2ccc(NC(=O)c3ccc4c(c3)OCCO4)cc2)CC1,?,?,–,8.9µM,-89,5µM
O=C(Nc1ccccc1C(F)(F)F)N1CCC2(CC1)Oc1ccccc1C(=O)N2Cc1ccccc1F,·,–,–,·,-74,?
CC(=O)Nc1ccc(NC2=Nc3ccccc3N3C2=Nc2c(c(C)nn2-c2ccccc2)C3c2ccccc2)cc1 (stereo not drawn),?,?,?,–,-99,?
Cc1cc(C)c(OCC(=O)Nc2nc(-c3ccccn3)cs2)c(C)c1,?,?,?,4µM,–,?
O=C1NCCOC(=O)[C@H](Cc2ccc(F)cc2)C/C=C\C[C@@H]1CC(=O)N(CCO)Cc1ccccc1,·,–,–,11µM,–,·
CN(C(=O)CSc1nnc(-c2ccc(F)cc2)c2ccccc12)C1CCS(=O)(=O)C1 (stereo not drawn),–,–,?,–,?,5µM
Nc1ccc(Nc2ccccc2N)cc1,?,–,–,11.2µM,–,–
O=C(c1ccccc1)C(Cc1ccccc1)N1CCOCC1 (stereo not drawn),–,–,–,–,–,–
Cc1nnc(N/N=C\c2ccc(-c3ccccc3[N+](=O)[O-])o2)n1N,–,?,22µM,–,–,?
COc1ccc(CN2C(=O)C(n3ccc4ccccc43)c3cccc(F)c32)cc1 (stereo not drawn),·,·,·,·,-72.0,·
O=C(Nc1cc(C(F)(F)F)ccc1Cl)c1cnn(-c2ccccc2)c1-n1cccc1,–,?,–,·,–,·
COc1ccc(NS(=O)(=O)c2cccc(NC(=O)CCC(=O)c3cccs3)c2)cc1,–,–,–,–,–,–
O=C(CN1c2ccccc2S(=O)(=O)c2ccccc21)Nc1ccccc1F,–,–,–,–,-63,–
